# Experimental data published in the antibiotic and cytotoxicity screens of Wong et al. (2023).
# About 3,300 (8.5%) of roughly 39,000 compounds were called active. What follows is part of a selection rich in actives, with near analogues and random picks from the rest.
# System: HepG2
# Experiment: cytotoxicity call (relative viability < 0.9)
# Conditions: 10 µM
row,SMILES,cytotoxicity call
1,C[C@H]1CN([C@@H](C)CO)C(=O)Cc2cc(NC(=O)Nc3ccc4c(c3)OCO4)ccc2O[C@H]1CN(C)Cc1ccc(Cl)c(Cl)c1,active
2,Cc1noc(C)c1NC(=O)Nc1ccc2c(c1)C(=O)N([C@@H](C)CO)C[C@H](C)[C@@H](CN(C)S(C)(=O)=O)O2,inactive
3,CN(C)CC(=O)N[C@@H]1CC[C@@H](CCNS(=O)(=O)c2ccccc2)O[C@H]1CO,inactive
4,C[C@@H]1CCCCO[C@@H](CN(C)CC2CCCCC2)[C@H](C)CN([C@H](C)CO)C(=O)c2cc(NC(=O)Nc3ccccc3)ccc2O1,active
5,C[C@H](CO)N1C[C@H](C)[C@@H](CN(C)Cc2ccccc2)Oc2ccc(NC(=O)CCCN(C)C)cc2C1=O,inactive
6,C[C@@H]1CN([C@H](C)CO)C(=O)c2cc(NS(=O)(=O)c3ccccc3)ccc2O[C@@H](C)CCCCO[C@H]1CN(C)Cc1ccc(Cl)c(Cl)c1,inactive
7,C[C@@H]1CN([C@@H](C)CO)C(=O)c2cc(NS(=O)(=O)c3ccc(F)cc3)ccc2O[C@@H]1CN(C)Cc1ccncc1,inactive
8,CCOC(=O)c1c[nH][nH]c1=O,inactive
9,CO[C@H]1O[C@H](CO)[C@@H](OC(=O)Nc2ccccc2)[C@@H]2OC(=O)[C@H](Cc3cccc(Br)c3)C/C=C/C[C@@H](Cc3cccc(Br)c3)C(=O)O[C@@H]12,inactive
10,COc1ccccc1CNC(=O)C[C@@H]1CC[C@@H]2[C@H](COC[C@@H](O)CN2C(=O)Nc2ccc(F)cc2)O1,inactive
11,C[C@H](O)C#Cc1ccc2c(c1)O[C@H](CN(C)C(=O)Cc1ccccn1)[C@@H](C)CN([C@H](C)CO)S2(=O)=O,inactive
12,C[C@H]1CN([C@@H](C)CO)C(=O)c2cc(NC(=O)CCN3CCOCC3)ccc2O[C@@H]1CN(C)C(=O)NC1CCCCC1,inactive
13,C[C@@H]1CN([C@@H](C)CO)C(=O)c2cc(NC(=O)C3CC3)ccc2O[C@H]1CN(C)Cc1ccc(Oc2ccccc2)cc1,inactive
14,CC(C)NC(=O)Nc1ccc2c(c1)C(=O)N([C@H](C)CO)C[C@H](C)[C@@H](CN(C)Cc1ccc(Oc3ccccc3)cc1)O2,inactive
15,COCC(=O)N(C)C[C@H]1Oc2cc(C#CCC3CCCC3)ccc2S(=O)(=O)N([C@@H](C)CO)C[C@H]1C,inactive
16,C[C@@H]1CN([C@@H](C)CO)C(=O)c2cc(NS(=O)(=O)c3cccs3)ccc2O[C@@H](C)CCCCO[C@@H]1CN(C)C(=O)c1ccccc1,inactive
17,O=C(CCCCCCC(=O)Nc1ccccc1O)N/N=C/[C@H](O)[C@@H](O)[C@H](O)CO,inactive
18,O=C(O)CC[C@H]1CCC(=O)N1,inactive
19,Cn1c(S(=O)(=O)CC(N)=O)nc2ccccc21,inactive
20,C[C@H]1CN([C@@H](C)CO)C(=O)c2cc(C#Cc3ccccc3F)cnc2O[C@@H]1CN(C)C(=O)c1ccc2c(c1)OCO2,inactive
21,CC(C)CC#Cc1cnc2c(c1)C(=O)N([C@H](C)CO)C[C@H](C)[C@H](CN(C)S(=O)(=O)c1cn(C)cn1)O2,inactive

row,SMILES,cytotoxicity call
1,Cc1noc(C)c1S(=O)(=O)Nc1ccc2c(c1)CC(=O)N([C@H](C)CO)C[C@H](C)[C@H](CN(C)S(=O)(=O)c1ccc(Cl)cc1)O2,inactive
2,CN1CCc2nc(C(=O)N[C@@H]3C[C@@H](C(=O)N(C)C)CC[C@@H]3NC(=O)C(=O)Nc3ccc(Cl)cn3)sc2C1,inactive
3,C[C@@H]1CN([C@@H](C)CO)C(=O)c2cc(NC(=O)Nc3ccc(C(F)(F)F)cc3)ccc2O[C@@H](C)CCCCO[C@@H]1CN(C)C(=O)C1CCCCC1,inactive
4,O=c1oc2c(O)c(O)cc3c(=O)oc4c(O)c(O)cc1c4c23,active
5,C[C@H]1CN([C@@H](C)CO)C(=O)c2c(c3ccccc3n2C)-c2ccccc2CO[C@@H]1CN(C)Cc1ccc(C(F)(F)F)cc1,inactive
6,Cc1noc(C)c1S(=O)(=O)Nc1ccc2c(c1)CC(=O)N([C@@H](C)CO)C[C@@H](C)[C@@H](CN(C)C(=O)NC1CCCCC1)O2,inactive
7,Cc1ccc(OC(=O)N(C)C[C@@H]2OCc3ccccc3-c3ccccc3C(=O)N([C@H](C)CO)C[C@H]2C)cc1,inactive
8,Cc1ccc(S(=O)(=O)N2C[C@H](O)COC[C@@H]3O[C@@H](CC(=O)NCc4ccc(Cl)c(Cl)c4)CC[C@H]32)cc1,inactive
9,C[C@H]1CCCCO[C@H](CN(C)Cc2ccc(Cl)c(Cl)c2)[C@@H](C)CN([C@@H](C)CO)C(=O)c2cc(NC(=O)Nc3ccccc3)ccc2O1,inactive
10,C[C@@H]1CN([C@H](C)CO)C(=O)c2cc(NS(=O)(=O)c3ccc(F)cc3)ccc2O[C@H]1CN(C)S(C)(=O)=O,inactive
11,Cc1ccc(S(=O)(=O)N(C)C[C@H]2Oc3c(NC(=O)C4CCOCC4)cccc3C(=O)N([C@@H](C)CO)C[C@H]2C)cc1,inactive
12,NCCN1CCOCC1,inactive
13,C[C@@H]1CN([C@@H](C)CO)C(=O)c2cccc(NC(=O)Nc3cccc4ccccc34)c2O[C@H]1CN(C)S(=O)(=O)c1ccc2ncsc2c1,inactive
14,N=C(N)Nc1nc(=O)c2ccccc2[nH]1,inactive
15,Cc1noc(C)c1S(=O)(=O)Nc1ccc2c(c1)CC(=O)N([C@H](C)CO)C[C@H](C)[C@H](CN(C)C(=O)Nc1ccccc1)O2,inactive
16,C[C@@H]1CN([C@H](C)CO)S(=O)(=O)c2ccc(C#Cc3ccncc3)cc2O[C@@H]1CN(C)C(=O)C1CCCCC1,active
17,C=C1C(=O)OC2CC3(C)CCCC(C)C3=CC12 (stereo not drawn),active
18,C[C@@H]1CCCCO[C@H](CN(C)S(=O)(=O)c2ccc(Cl)cc2)[C@H](C)CN([C@H](C)CO)C(=O)c2cc(NC(=O)CCC(F)(F)F)ccc2O1,active
19,CC[C@H](C)n1ncn(-c2ccc(N3CCN(c4ccc(OC[C@H]5CO[C@](Cn6cncn6)(c6ccc(Cl)cc6Cl)O5)cc4)CC3)cc2)c1=O,inactive
20,O=C(C[C@H]1C[C@H]2c3cc(NC(=O)c4ccc5c(c4)OCO5)ccc3O[C@H]2[C@@H](CO)O1)NCc1ccc(Oc2ccccc2)cc1,active
21,C[C@@H]1CCCCO[C@@H](CN(C)S(=O)(=O)c2cccs2)[C@@H](C)CN([C@@H](C)CO)C(=O)c2cc(NC(=O)Nc3ccc(F)cc3)ccc2O1,inactive

row,SMILES,cytotoxicity call
1,C[C@@H]1CN([C@H](C)CO)C(=O)c2cc(Br)cnc2O[C@H]1CN(C)C(=O)Nc1ccccc1F,inactive
2,C[C@@H]1CN([C@@H](C)CO)C(=O)Cc2cc(NS(=O)(=O)c3cn(C)cn3)ccc2O[C@H]1CN(C)C(=O)Nc1ccc(F)cc1,inactive
3,C[C@@H]1CN([C@H](C)CO)C(=O)c2cc(NC(=O)Nc3ccc(C(F)(F)F)cc3)ccc2O[C@@H](C)CCCCO[C@@H]1CN(C)Cc1ccc(Cl)c(Cl)c1,inactive
4,COCC(=O)Nc1ccc2c(c1)OC[C@H](C)N(C(=O)Cc1cccnc1)C[C@@H](C)[C@H](OC)CN(C)C2=O,inactive
5,Cc1noc(C)c1S(=O)(=O)Nc1ccc2c(c1)C(=O)N([C@H](C)CO)C[C@@H](C)[C@H](CN(C)C(=O)Nc1ccc(F)cc1)OCCCC[C@@H](C)O2,inactive
6,Nc1ncnc2c1ncn2[C@H]1CCCO1,inactive
7,C[C@@H]1CN([C@@H](C)CO)C(=O)c2cc(NS(=O)(=O)c3ccc(F)cc3)ccc2O[C@@H](C)CCCCO[C@H]1CN(C)Cc1ccc2c(c1)OCO2,inactive
8,C[C@@H]1CCCCO[C@@H](CN(C)CC2CCCCC2)[C@@H](C)CN([C@H](C)CO)C(=O)c2cc(NC(=O)CCCCCC(=O)Nc3ccccc3N)ccc2O1,inactive
9,Cc1ccccc1NC(=N)N=C(N)N,active
10,C[C@H](CO)N1C[C@H](C)[C@H](CN(C)C(=O)Nc2ccccc2)OCCCC[C@H](C)Oc2ccc(NC(=O)c3ccccc3)cc2C1=O,inactive
11,O=C(C[C@H]1CC[C@@H](NC(=O)CN2CCOCC2)[C@H](CO)O1)NC1CCC1,inactive
12,C[C@@H]1C(=O)O[C@@H]2C[C@@](C)(O)[C@H]3C[C@H]4O[C@@]4(C)[C@@]3(O)C(=O)[C@@H]12,inactive
13,Cc1ccc(S(=O)(=O)Nc2ccc3c(c2)C(=O)N([C@@H](C)CO)C[C@H](C)[C@@H](CN(C)S(=O)(=O)c2ccc(F)cc2)OCCCC[C@H](C)O3)cc1,inactive
14,CC(=O)C1CCC2C3CC=C4CC(OC(=O)CCC(=O)O)CCC4(C)C3CCC12C (stereo not drawn),inactive
15,C[C@H](CO)N1C[C@H](C)[C@H](CN(C)C(=O)CCCN(C)C)OCCCC[C@H](C)Oc2ccc(NC(=O)Nc3ccc(F)cc3)cc2C1=O,inactive
16,C[C@@H]1CN([C@@H](C)CO)C(=O)Cc2cc(NS(=O)(=O)c3ccc(F)cc3)ccc2O[C@H]1CN(C)CC1CC1,inactive
17,C[C@@H]1CCCCO[C@H](CN(C)C(=O)NC2CCCCC2)[C@H](C)CN([C@H](C)CO)C(=O)c2cc(NC(=O)Nc3cccc4ccccc34)ccc2O1,inactive
18,C[C@H]1CCCCO[C@H](CN(C)C(=O)Nc2ccc(C(F)(F)F)cc2)[C@@H](C)CN([C@@H](C)CO)C(=O)c2cc(NC(=O)c3ccccc3)ccc2O1,inactive
19,Nc1ncnc2c1ncn2[C@@H]1O[C@H](CO)[C@@H](O)[C@@H]1O,inactive
20,C[C@H]1CN([C@@H](C)CO)C(=O)c2cc(NC(=O)Cc3ccccc3)ccc2O[C@@H]1CN(C)Cc1ccc(Oc2ccccc2)cc1,active
21,C=CCC[C@@H](Cc1ccc(F)cc1)C(=O)OC[C@@H](NC(=O)[C@@H](CC=C)CC(=O)N(CCO)Cc1ccccc1)c1ccccc1,active
